In PubChem BioAssay AID1159580 (chemical genetic matrix, 2015):
Several values for one entry are separate records, joined by “and”; a condition that tells them apart may be missing. Equal entries are not always repeated. Screen size: about 5,500 compounds; about 2,000 (36%) were called active. About 18% were inconclusive and are not listed. Cut-off read from the data, not from the text of the source: active = normalized growth mostly below about 0.91 (no sharp cut-off); inconclusive = no clear call, values can overlap the other calls; inactive = mostly above about 0.92. This is one part of the list.

Test: chemical genetic growth profiling, strain panel (AID 1159580);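 note: tested at 20 µM; growth read once vehicle control cultures reached saturation at 30 °C; 1 = growth at the plate median or of vehicle wells; lower values mean less growth of the strain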
Details: S. cerevisiae deletion strains, growth OD

Measured: normalized growth

Cc1cc(O)c(C)c(O)c1C(=O)O
inactive: locus YAL021C, strain ccr4, stronger effect = lower value 0.989 | locus YAL026C, strain drs2, stronger effect = lower value 0.979 | locus YAL030W, strain snc1, stronger effect = lower value 0.999 | locus YBL061C, strain skt5, stronger effect = lower value 0.989 | locus YBR009C, strain hhf1, stronger effect = lower value 0.97 | locus YBR021W, strain FUR4, stronger effect = lower value 0.986 | locus YBR023C, strain chs3, stronger effect = lower value 0.981 | locus YBR171W, strain sec66, stronger effect = lower value 0.99 | locus YBR229C, strain ROT2, stronger effect = lower value 0.993 | locus YBR231C, strain swc5, stronger effect = lower value 0.992 | locus YBR279W, strain paf1, stronger effect = lower value 0.984 | locus YCL011C, strain gbp2, stronger effect = lower value 0.991 | locus YCL016C, strain dcc1, stronger effect = lower value 0.99 | locus YCL029C, strain bik1, stronger effect = lower value 0.976 | locus YCL061C, strain MRC1, stronger effect = lower value 1.01 | locus YCL069W, strain vba3, stronger effect = lower value 0.995 | locus YCR088W, strain abp1, stronger effect = lower value 0.988 | locus YDL005C, strain med2, stronger effect = lower value 0.984 | locus YDL035C, strain GPR1, stronger effect = lower value 1.03 | locus YDL040C, strain nat1, stronger effect = lower value 0.99 | locus YDL074C, strain BRE1, stronger effect = lower value 1.06 | locus YDL101C, strain DUN1, stronger effect = lower value 0.986 | locus YDL134C, strain PPH21, stronger effect = lower value 0.978 | locus YDL185W, strain tfp1, stronger effect = lower value 0.964 | locus YDL192W, strain arf1, stronger effect = lower value 0.997 | locus YDR001C, strain nth1, stronger effect = lower value 0.981 | locus YDR069C, strain doa4, stronger effect = lower value 0.956 | locus YDR101C, strain arx1, stronger effect = lower value 1.04 | locus YDR137W, strain rgp1, stronger effect = lower value 0.899 | locus YDR159W, strain sac3, stronger effect = lower value 0.983 | locus YDR162C, strain NBP2, stronger effect = lower value 1.03 | locus YDR195W, strain ref2 0.977 | locus YDR297W, strain sur2, stronger effect = lower value 0.986 | locus YDR318W, strain mcm21, stronger effect = lower value 0.979 | locus YDR334W, strain swr1, stronger effect = lower value 0.975 | locus YDR335W, strain msn5, stronger effect = lower value 0.985 | locus YDR388W, stronger effect = lower value 1 | locus YDR392W, strain spt3, stronger effect = lower value 0.931 | locus YDR502C, strain sam2, stronger effect = lower value 0.98 | locus YEL003W, strain gim4, stronger effect = lower value 0.978 | locus YEL037C, strain rad23, stronger effect = lower value 0.976 | locus YEL061C, strain CIN8 (second series), stronger effect = lower value 0.979 | locus YEL061C, strain CIN8, stronger effect = lower value 1 | locus YER015W, strain faa2, stronger effect = lower value 0.987 | locus YER016W, strain bim1, stronger effect = lower value 0.991 | locus YER110C, stronger effect = lower value 0.984 | locus YER111C, strain swi4, stronger effect = lower value 0.985 | locus YER155C, strain BEM2 (second series), stronger effect = lower value 0.968 | locus YER155C, strain BEM2, stronger effect = lower value 0.988 | locus YER167W, strain BCK2, stronger effect = lower value 1.01 | locus YFR010W, strain ubp6, stronger effect = lower value 0.975 | locus YGL078C, strain dbp3, stronger effect = lower value 0.95 | locus YGL086W, strain mad1, stronger effect = lower value 0.997 | locus YGL167C, strain pmr1, stronger effect = lower value 0.974 | locus YGL173C, strain kem1, stronger effect = lower value 0.984 | locus YGL227W, strain vid30, stronger effect = lower value 0.995 | locus YGL240W, strain doc1, stronger effect = lower value 0.906 | locus YGL248W, strain PDE1, stronger effect = lower value 0.978 | locus YGL253W, strain hxk2, stronger effect = lower value 0.993 | locus YGR078C, strain PAC10, stronger effect = lower value 0.976 | locus YGR135W, strain pre9, stronger effect = lower value 0.925 | locus YGR252W, strain gcn5, stronger effect = lower value 0.926 | locus YHR013C, strain ard1, stronger effect = lower value 0.954 | locus YHR027C, strain rpn1, stronger effect = lower value 0.997 | locus YHR030C, strain SLT2, stronger effect = lower value 1.04 | locus YHR079C, strain IRE1 (second series), stronger effect = lower value 0.993 | locus YHR079C, strain IRE1, stronger effect = lower value 1.02 | locus YHR094C, strain hxt1, stronger effect = lower value 0.981 | locus YHR129C, strain ARP1, stronger effect = lower value 1.01 | locus YHR142W, strain chs7, stronger effect = lower value 1.02 | locus YHR200W, strain rpn10, stronger effect = lower value 0.96 | locus YIL066C, strain RNR3, stronger effect = lower value 1.01 | locus YIL073C, strain SPO22, stronger effect = lower value 0.806 | locus YIL125W, strain kgd1, stronger effect = lower value 1 | locus YIR030C, strain dcg1, stronger effect = lower value 0.989 | locus YJL092W, strain hpr5, stronger effect = lower value 1 | locus YJL095W, strain BCK1 (second series), stronger effect = lower value 1 | locus YJL095W, strain BCK1, stronger effect = lower value 0.988 and 1.05 | locus YJL115W, strain asf1, stronger effect = lower value 0.983 | locus YJL129C, strain trk1, stronger effect = lower value 0.995 | locus YJL134W, strain LCB3, stronger effect = lower value 1 | locus YJL154C, strain vps35, stronger effect = lower value 0.986 | locus YJL164C, strain tpk1, stronger effect = lower value 1.01 | locus YJL166W, strain qcr8, stronger effect = lower value 0.961 | locus YJL168C, strain set2, stronger effect = lower value 0.982 | locus YJL187C, strain SWE1 (second series), stronger effect = lower value 0.985 | locus YJL187C, strain SWE1, stronger effect = lower value 0.992
